Test results taken from PubChem BioAssay AID651564 (Sanford-Burnham Center for Chemical Genomics, 2012).
The other results are listed elsewhere or left out. Active and inactive are the calls of the source. Cut-off read from the data, not from the text of the source: active = IC50 below about 80 µM; inactive = the rest.

assay: fluorescent counter-screen in isolated mitochondria, dose response, counter-screen for MPTP inhibitor project, biochemical, fluorescence, uHTS hits (AID 651564); details: isolated mitochondria counterscreen, fluorescence read-out

Row | Compound | IC50
1 | COc1ccc(/C=C(/CC(=O)Nc2ccc(C)cc2)c2nc3ccccc3s2)cc1 | > 80 µM (inactive)
2 | Brc1ccc(CSc2ccc(-c3ccco3)nn2)cc1 | > 80 µM (inactive)
3 | Cc1cc(C)c(NC(=O)C[N+](C)(C)CC(O)COc2cccc3ccccc23)c(C)c1 (stereo not drawn) | 47.5 µM (active)
4 | CCNCCC(=O)N1c2ccccc2Sc2ccc(NC(=O)OCC)cc21 | > 80 µM (inactive)
5 | Cc1ccc(-c2noc(CCC(=O)Nc3ccccc3N3CCN(C)CC3)n2)cc1 | > 80 µM (inactive)
6 | N=c1n(Cc2ccc(Cl)cc2)c2ccccc2n1CC(O)c1ccco1 (stereo not drawn) | 13.1 µM (active)
7 | NC[C@H](Cc1ccccc1)NCCc1cc(C(F)(F)F)cc(C(F)(F)F)c1 | 52.7 µM (active)
8 | CCCCOc1ccc(CSC(=N)N)cc1[N+](=O)[O-] | > 80 µM (inactive)
9 | Cc1nn(Cc2ccccc2)c2c1C(c1ccccc1)C(C#N)=C(N)O2 (stereo not drawn) | 69.8 µM (active)
10 | CCCC(C(=O)OCCN(CC)CC)(c1ccccc1)c1ccccc1 | 77.1 µM (active)
11 | CN(C)Cc1ccc(F)cc1Sc1cc(Cl)ccc1Cl | 69.1 µM (active)
12 | CCCCCCCCCCCCN1C(=O)CSC1c1cccnc1 (stereo not drawn) | 12 µM (active)
13 | O=C(NC1CCN(Cc2ccccc2)CC1)c1cc(Br)c(Br)[nH]1 | > 80 µM (inactive)
14 | O=C(COC(=O)c1ccccc1NC(=O)c1ccco1)Nc1ccc2c(c1)OC(F)(F)O2 | 10.7 µM (active)
15 | FC(F)(F)COc1nc(N2CCCCC2)nc(N2CCNCC2)n1 | > 80 µM (inactive)
16 | O=C(Nc1cccc(C(F)(F)F)c1)c1ccc(N2CCNCC2)c([N+](=O)[O-])c1 | > 80 µM (inactive)
17 | CN(C)Cc1ccccc1C1(O)c2ccccc2CSc2ccccc21 (stereo not drawn) | > 80 µM (inactive)

Row | Compound | IC50
18 | Cc1ccc2c(c1)C1CN(C)CCC1N2S(=O)(=O)c1ccc(Oc2ccc([N+](=O)[O-])cc2)cc1 (stereo not drawn) | > 80 µM (inactive)
19 | O=C(Nc1cccc(-c2cccc(Cl)c2)c1)C1CCN(C2CCC2)CC1 | 33.6 µM (active)
20 | COc1ccc2sc(N(CCCN(C)C)C(=O)c3ccc(S(=O)(=O)N(C)C4CCCCC4)cc3)nc2c1 | 66.5 µM (active)
21 | Clc1ccc(-c2cc(C3CCNCC3)[nH]n2)c(Cl)c1 | > 80 µM (inactive)
22 | C[C@@H](CN1CCC[C@H]1CN1C(N)=NC[C@@H]1Cc1ccccc1)N1C[C@@H](Cc2ccccc2)N(CCCC2CCCC2)C1=N | 16.3 µM (active)
23 | CCCCOC(=O)CNc1nnc(SCC(=O)OCC)[nH]c1=O | > 80 µM (inactive)
24 | Fc1ccc(N2N=C(c3cccs3)CC2c2ccco2)c(F)c1 (stereo not drawn) | > 80 µM (inactive)
25 | O=C(c1ccc(Cl)cc1)c1ccc(OCC(O)CN2CCCCC2)cc1 (stereo not drawn) | 34.8 µM (active)
26 | CCCc1[nH]nc2c1C(c1c(C)nn(-c3ccccc3)c1Cl)C(C#N)=C(N)O2 (stereo not drawn) | > 80 µM (inactive)
27 | CCCCc1nc(NCCN)c(C#N)c2c1CSC(C)(C)C2 | > 80 µM (inactive)
28 | CCOC(=O)c1c(NC(=O)CSc2cn(CC)c3ccccc23)sc2c1CCC2 | > 80 µM (inactive)
29 | CC1(C)CC(=O)c2sc(N)nc2C1 | > 80 µM (inactive)
30 | CN1CCC[C@@H]1CCO[C@](C)(c1ccccc1)c1ccc(Cl)cc1 | > 80 µM (inactive)
31 | CCCC[C@@H]1CN=C(N)N1CCc1cc(C(F)(F)F)cc(C(F)(F)F)c1 | 28.5 µM (active)
32 | COCCn1c(CN2CCC(Cc3ccccc3)CC2)nc2c1c(=O)n(C)c(=O)n2C | 5.73 µM (active)
33 | NC(N)=N/N=C/c1ccc(Cl)c([N+](=O)[O-])c1 | 71.5 µM (active)
